Source: PubChem BioAssay
The source made the active and inactive calls.

How the values were obtained:
[1] = E. coli DRC41 culture turbidity changes, primary screen, E. coli filamentation inducer project, strain DRC41, OD650, 48 h (AID 1152);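 further: E. coli MC1000 strain DRC41 lacking acrAB efflux pump and sulA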; settings: E. coli DRC41 (acrAB sulA), higher = more signal, called active from +8 up or from −8 down
[2] = small-molecule binders of probe aLefty1, primary screen, biochemical, small-molecule microarray, 635/667 nm fluorescence (AID 1153); settings: higher = more signal;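 further: score merges spot fluorescence with signal-to-noise ratio from the scanned slide images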
[3] = PSAC antagonists in infected red cells, primary screen, cell-based, P. falciparum Indochina, OD700, 1 h (AID 1154); settings: P. falciparum Indochina infected RBC osmotic lysis, higher = more signal, called active from +8 up or from −8 down
[4] = PSAC antagonists in infected red cells, primary screen, cell-based, P. falciparum Indochina, OD700, 2 h (AID 1155);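 further: lysis reports solute entry through the parasite surface anion channel PSAC; channel blockers reduce lysis of infected cells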; settings: P. falciparum Indochina infected erythrocytes, osmotic lysis OD700; higher = more signal, called active from +8 up or from −8 down
[5] = osmotic lysis modulators in infected erythrocytes, primary screen, PSAC antagonist project, cell-based, P. falciparum Indochina, OD700, 3 h (AID 1156); settings: higher = more signal, called active from +8 up or from −8 down
[6] = PSAC antagonists in infected red cells, primary screen, cell-based, P. falciparum Indochina, OD700, 18 h (AID 1157); settings: P. falciparum Indochina infected erythrocytes, osmotic lysis OD700, 18 h; higher = more signal, called active from +8 up or from −8 down
[7] = modulators of S6 phosphorylation in cells, primary screen, cell-based, A549, cytoblot, luminescence, serum-stimulated (AID 1158); settings: A549 phospho-S6 cytoblot, 5 h, higher = more signal;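 further: serum-stimulated A549 lung adenocarcinoma cells; signal is phosphorylated S6 detected by cytoblot immunostaining with HRP secondary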
[8] = molecular target: NADPH oxidase 2 (Homo sapiens) (UniProt P04839); test: NOX2-dependent H2O2 signal modulators, primary screen, NOX inhibitor project, cell-based, HEK293-NOX2, PMA-stimulated, Amplex Red fluorescence (AID 1159); settings: 45 min, higher = more signal, called active from +8 up or from −8 down; further: test concentration not given here
NADPH oxidase 2 (Homo sapiens), sequence (P04839 whole entry, looked up): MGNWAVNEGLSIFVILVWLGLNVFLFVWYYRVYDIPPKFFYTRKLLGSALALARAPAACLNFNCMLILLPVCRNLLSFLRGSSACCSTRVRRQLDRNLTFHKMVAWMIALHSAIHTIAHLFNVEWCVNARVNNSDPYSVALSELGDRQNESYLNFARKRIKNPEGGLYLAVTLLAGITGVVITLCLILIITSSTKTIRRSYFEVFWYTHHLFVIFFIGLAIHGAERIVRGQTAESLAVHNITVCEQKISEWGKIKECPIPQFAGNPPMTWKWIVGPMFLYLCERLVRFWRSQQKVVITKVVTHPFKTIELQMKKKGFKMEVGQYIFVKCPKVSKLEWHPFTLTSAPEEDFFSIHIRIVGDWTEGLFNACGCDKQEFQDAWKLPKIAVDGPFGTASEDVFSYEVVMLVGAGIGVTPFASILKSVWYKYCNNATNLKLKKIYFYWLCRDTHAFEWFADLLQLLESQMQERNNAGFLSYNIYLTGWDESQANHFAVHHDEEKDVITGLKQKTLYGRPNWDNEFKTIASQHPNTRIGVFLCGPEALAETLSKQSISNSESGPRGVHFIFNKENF

[9] = molecular target: NADPH oxidase 4 (Homo sapiens) (UniProt Q9NPH5); test: NOX4-dependent H2O2 signal modulators, primary screen, NOX inhibitor project, cell-based, HEK293-NOX4, tetracycline-induced, Amplex Red fluorescence (AID 1160); settings: 45 min, higher = more signal, called active from +8 up or from −8 down
NADPH oxidase 4 (Homo sapiens), sequence (Q9NPH5 whole entry, looked up): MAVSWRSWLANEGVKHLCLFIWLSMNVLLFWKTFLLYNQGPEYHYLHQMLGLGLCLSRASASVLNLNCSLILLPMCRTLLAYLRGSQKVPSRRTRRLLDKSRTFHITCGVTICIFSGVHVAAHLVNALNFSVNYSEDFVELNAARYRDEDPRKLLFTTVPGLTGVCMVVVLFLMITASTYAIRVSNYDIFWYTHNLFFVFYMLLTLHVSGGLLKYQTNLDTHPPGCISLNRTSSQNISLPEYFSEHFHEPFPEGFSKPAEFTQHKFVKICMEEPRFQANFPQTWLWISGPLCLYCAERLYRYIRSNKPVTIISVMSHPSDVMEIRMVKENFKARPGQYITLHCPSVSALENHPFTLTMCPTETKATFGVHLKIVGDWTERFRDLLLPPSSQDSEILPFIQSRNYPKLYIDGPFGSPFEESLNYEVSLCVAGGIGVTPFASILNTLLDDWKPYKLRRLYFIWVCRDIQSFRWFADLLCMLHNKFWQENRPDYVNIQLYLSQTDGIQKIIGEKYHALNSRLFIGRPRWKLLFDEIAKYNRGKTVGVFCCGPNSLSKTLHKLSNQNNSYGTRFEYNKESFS

[10] = molecular target: NADPH oxidase 5 (Homo sapiens) (UniProt Q96PH1); test: NOX5-dependent H2O2 signal modulators, primary screen, NOX inhibitor project, cell-based, HEK293-NOX5, Amplex Red fluorescence (AID 1161); settings: HEK293-NOX5, ionomycin, 45 min, higher = more signal
NADPH oxidase 5 (Homo sapiens), sequence (Q96PH1 whole entry, looked up): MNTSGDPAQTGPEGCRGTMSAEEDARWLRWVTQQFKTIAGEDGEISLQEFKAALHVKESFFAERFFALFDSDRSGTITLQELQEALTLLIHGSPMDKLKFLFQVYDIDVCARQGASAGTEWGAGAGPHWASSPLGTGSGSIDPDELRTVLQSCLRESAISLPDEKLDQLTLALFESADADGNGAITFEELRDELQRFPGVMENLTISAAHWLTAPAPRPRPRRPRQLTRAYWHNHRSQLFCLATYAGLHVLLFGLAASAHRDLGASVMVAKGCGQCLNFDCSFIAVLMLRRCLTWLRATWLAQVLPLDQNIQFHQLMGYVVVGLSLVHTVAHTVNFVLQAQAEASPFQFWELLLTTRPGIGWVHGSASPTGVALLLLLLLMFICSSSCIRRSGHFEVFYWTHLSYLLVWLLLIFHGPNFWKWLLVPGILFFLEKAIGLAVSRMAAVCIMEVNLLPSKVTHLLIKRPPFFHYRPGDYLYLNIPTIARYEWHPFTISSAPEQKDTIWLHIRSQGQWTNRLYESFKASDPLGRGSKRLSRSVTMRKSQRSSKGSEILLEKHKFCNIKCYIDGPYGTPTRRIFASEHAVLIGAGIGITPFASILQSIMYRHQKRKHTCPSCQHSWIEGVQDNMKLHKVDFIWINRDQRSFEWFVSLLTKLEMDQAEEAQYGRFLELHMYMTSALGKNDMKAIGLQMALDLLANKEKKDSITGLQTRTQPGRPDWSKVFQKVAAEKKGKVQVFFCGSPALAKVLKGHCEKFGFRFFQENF

| SMILES | z-score [1] | composite z-score [2] | z-score [3] | z-score [4] | z-score [5] | z-score [6] | z-score [7] | z-score [8] | z-score [9] | z-score [10] |
| --- | --- | --- | --- | --- | --- | --- | --- | --- | --- | --- |
| CCC(=O)[C@]12O[C@@]3([C@@H]4C(=O)OCC[C@@H]41)N(Cc1ccccc1)C(C)=C(C(=O)OC)[C@@H](c1ccccc1)N3C2=O | 0.57 (inactive) | -0.243 | 0.34 (inactive) | -1.22 (inactive) | 0.573 (inactive) | -1.74 (inactive) | 0.21 | 1.2 (inactive) | 0.785 (inactive) | 0.538 |
| O=C1NC(=O)C2C1C=CC(C(O)C=Cc1ccc([N+](=O)[O-])cc1)N2Nc1ccccn1 (stereo not given) | -0.297 (inactive) | 0.0457 | 0.273 (inactive) | 1.27 (inactive) | 0.0385 (inactive) | 1 (inactive) | -0.831 | 0.258 (inactive) | -2.01 (inactive) | -1.52 |
| C[C@@H]1CC[C@H]2C(=O)N3[C@@H](CC[C@@H](C)[C@@H]3c3cccc(N4CCOCC4)c3)C(=O)N2[C@H]1c1cccc(N2CCOCC2)c1 | 0.107 (inactive) | 0.191 | 0.43 (inactive) | 0.367 (inactive) | 0.567 (inactive) | 0.197 (inactive) | 0.348 | 1.07 (inactive) | -1.09 (inactive) | 0.125 |
| CC(=O)Nc1ccc([C@H]2[C@H](C)CC[C@H]3C(=O)N4[C@@H](CC[C@@H](C)[C@@H]4c4ccc(NC(C)=O)cc4)C(=O)N32)cc1 | -0.929 (inactive) | -0.045 | 1.91 (inactive) | 0.586 (inactive) | 0.699 (inactive) | 0.32 (inactive) | -0.164 | 0.0427 (inactive) | 1.25 (inactive) | 0.198 |
| C=CC[C@]1(C(=O)NCC(O)CO)N=C(c2ccc(OCCCO)cc2)O[C@H]1c1ccccc1 (stereo not given in full) | 1.46 (inactive) | -0.179 | 6.95 (inactive) | 0.741 (inactive) | 1.55 (inactive) | 0.618 (inactive) | 0.672 | 1.22 (inactive) | 0.542 (inactive) | 0.195 |
| CN(C)C(=O)[C@@]1(Cc2ccccc2N=[N+]=[N-])N=C(c2ccc(OCCCO)cc2)O[C@H]1c1ccccc1CN=[N+]=[N-] | 1.04 (inactive) | 0.635 | 17.8 (active) | 2.5 (inactive) | 2.73 (inactive) | -0.682 (inactive) | 1.01 | -1.52 (inactive) | 1.06 (inactive) | 0.474 |
| O=C(CS)NCCCCCCNC(=O)[C@@H]1C[C@@H]2C(=O)N[C@@H](Cc3ccccc3)C(=O)N2[C@@H]1c1ccc(O)cc1 | 0.706 (inactive) | 0.0273 | 6.26 (inactive) | 1.52 (inactive) | 4.5 (inactive) | 0.595 (inactive) | -0.113 | 1.48 (inactive) | 0.457 (inactive) | 0.729 |
| COCCOC(=O)N1C(=O)[C@@]2(c3cc(C#CCNC(N)=O)ccc31)[C@H](c1ccc(OCCO)cc1)N1[C@H](c3ccccc3)[C@H](c3ccccc3)OC(=O)[C@H]1[C@@H]2C(=O)Nc1nc2ccccc2s1 | 2.28 (inactive) | 0.0844 | 2.66 (inactive) | 1.67 (inactive) | 0.73 (inactive) | 1.24 (inactive) | 0.652 | 0.398 (inactive) | -0.211 (inactive) | 1.12 |
| COc1ccc([Si](C)(C)[C@H]2[C@H](CCO)O[C@@]3(C(=O)N(Cc4ccc(N5CCCCC5=O)cc4)c4ccccc43)[C@@H]2C)cc1 | 0.178 (inactive) | 0.0361 | 29.4 (active) | 25.6 (active) | -0.512 (inactive) | 2.98 (inactive) | 1.26 | 1.11 (inactive) | 0.347 (inactive) | 1.5 |
| CCCC=C(CCC)[C@@H](NS(=O)(=O)c1ccc(C(F)(F)F)cc1)c1ccc(-c2ccccc2)cc1 | -1.78 (inactive) | 0.448 | 2.51 (inactive) | 0.329 (inactive) | -0.516 (inactive) | 0.543 (inactive) | 1.47 | -1.57 (inactive) | -0.618 (inactive) | 2.7 |
| COc1ccc(C(O)C2C=CC3C(=O)N(C)C(=O)C3N2N2CCCCC2)cc1OCc1ccccc1 (stereo not given) | -1.54 (inactive) | 0.11 | 2.29 (inactive) | 1.53 (inactive) | 0.42 (inactive) | 1.27 (inactive) | -1.16 | 0.0637 (inactive) | -1.56 (inactive) | 1.31 |
| [N-]=[N+]=NCc1ccccc1C[C@@]1(C(=O)O)N=C(c2ccc(OCCCO)cc2)O[C@@H]1c1ccccc1N=[N+]=[N-] | 0.051 (inactive) | 0.337 | 30.3 (active) | 24.4 (active) | 1.44 (inactive) | 5.12 (inactive) | -0.272 | -0.0613 (inactive) | 1.21 (inactive) | 0.819 |
| CCCCO[C@H]1C[C@H]2C(Br)=C[C@@]1(CO)C(=O)[C@]21CO1 | 2.71 (inactive) | -0.198 | -0.789 (inactive) | -1 (inactive) | -0.269 (inactive) | -2.44 (inactive) | 1.69 | -0.446 (inactive) | 0.493 (inactive) | 0.178 |
| COCCOC(=O)N1C(=O)[C@@]2(c3cc(C#CC4=CCCCC4)ccc31)[C@H](C(=O)NC[C@H](O)c1ccccc1)[C@H]1C(=O)O[C@H](c3ccccc3)[C@H](c3ccccc3)N1[C@@H]2c1ccc(OCCO)cc1 | -0.999 (inactive) | 0.197 | 3.71 (inactive) | 2.15 (inactive) | -0.681 (inactive) | 1.05 (inactive) | 0.0766 | 1.54 (inactive) | 1.17 (inactive) | 1.59 |
| CO[C@@H]1COC(=O)[C@H](C)NC(=O)CC=C[C@@H](C)[C@H](NS(=O)(=O)c2ccc(C)cc2)COC(=O)CC=C[C@@H]1C | 0.117 (inactive) | -0.15 | -0.697 (inactive) | -0.207 (inactive) | 0.0724 (inactive) | -0.0387 (inactive) | 0.225 | 0.564 (inactive) | 0.661 (inactive) | 0.661 |
| CN1C2C=C(c3ccc(CO)cc3)C(C3C(=O)N(C(N)=O)C(=O)C32)C1c1cccs1 (stereo not given) | 1.37 (inactive) | -0.0893 | 2.26 (inactive) | -1.44 (inactive) | -0.71 (inactive) | -1.37 (inactive) | -0.402 | 1.57 (inactive) | -0.124 (inactive) | -0.0981 |
| CN(C)c1ccc(C(O)C2C=CC3C(=O)NC(=O)C3N2Nc2ccc(Cl)cc2Cl)cc1 (stereo not given) | -0.85 (inactive) | 0.68 | 3.51 (inactive) | 0.567 (inactive) | 1.45 (inactive) | 1.27 (inactive) | -0.645 | -1.15 (inactive) | -4.56 (inactive) | -2.72 |
| CCOC(=O)C[C@H]1[C@H](OC(=O)c2ccccc2-c2ccccc2)[C@@H](NC(=O)C2CCCCC2)c2cc(OCCCO)ccc2N1C(=O)c1ccccc1 | 1.99 (inactive) | -0.191 | 1.97 (inactive) | 0.718 (inactive) | 0.217 (inactive) | 0.402 (inactive) | -0.073 | 0.629 (inactive) | 0.936 (inactive) | -1.64 |
| C=C(COC)/C(=C/C[C@H](OC(C)=O)c1ccc(OCCO)cc1)c1cnc2ccccc2c1 | 1.25 (inactive) | 0.199 | 13.5 (active) | -0.0743 (inactive) | 1.05 (inactive) | -0.947 (inactive) | -0.117 | 1.32 (inactive) | 0.767 (inactive) | -0.593 |
| COc1cc(Cc2cc3c(c(CCc4ccccc4)n2)[Si](C(C)C)(C(C)C)OC3)cc(OC)c1OC | -0.655 (inactive) | -0.0501 | 2.06 (inactive) | 0.481 (inactive) | -0.411 (inactive) | -0.232 (inactive) | -0.475 | -0.195 (inactive) | -0.231 (inactive) | -2.59 |
| CC(C)NC(=O)[C@@]1(Cc2ccccc2I)c2ccccc2C(=O)N(C2CCCCC2)[C@H]1c1ccc(CO)cc1 | 0.151 (inactive) | 0.149 | 7.99 (inactive) | 1.13 (inactive) | 3.67 (inactive) | 1.28 (inactive) | 0.274 | 0.988 (inactive) | -1.77 (inactive) | -1.42 |
| C=C(C)[C@@H]1CC=C(C(O)C2C=CC3C(=O)NC(=O)C3N2Nc2ccccn2)CC1 (stereo not given in full) | -1.56 (inactive) | 0.497 | 0.671 (inactive) | 0.613 (inactive) | 0.0385 (inactive) | 0.876 (inactive) | -1.11 | -1.02 (inactive) | -2.89 (inactive) | -2.69 |
| O=C1O[C@H](c2ccccc2)[C@H](c2ccccc2)N2[C@H]1[C@@H](C(=O)Nc1nc3ccccc3s1)[C@]1(C(=O)Nc3ccc(C#CC4=CCCCC4)cc31)[C@H]2c1ccccc1OCCO | -0.485 (inactive) | 0.179 | 1.96 (inactive) | 2.21 (inactive) | 0.344 (inactive) | 1.41 (inactive) | -0.0532 | 0.76 (inactive) | 0.195 (inactive) | 0.963 |
| C=C[C@H](OC)[C@@H](OC(=O)Nc1ccc(SC)cc1)c1ccc(O)c(F)c1 | 0.738 (inactive) | 0.0043 | 25.5 (active) | 8.06 (active) | 1.83 (inactive) | -0.016 (inactive) | 0.461 | -2.96 (inactive) | -1.66 (inactive) | -1.06 |
| CC(C)C[C@@H]1NC(=O)[C@H]2C[C@@H](C(=O)NCCCCCC[N+](C)(C)C)[C@@H](c3ccc(O)cc3)N2C1=O | 0.706 (inactive) | 0.0502 | 1.8 (inactive) | 0.459 (inactive) | -3.67 (inactive) | 0.0558 (inactive) | -0.496 | 1.04 (inactive) | 1 (inactive) | -0.306 |
| C=C(CCCC)/C(=C/C[C@@H](OC(=O)c1ccncc1)c1cccc(OCCO)c1)c1cc(C(=O)OC)ccc1OC | 1.37 (inactive) | 0.0371 | 21 (active) | 3.89 (inactive) | 2.48 (inactive) | 1.26 (inactive) | -0.365 | 1.33 (inactive) | 1.62 (inactive) | -0.975 |
